# Rows were chosen to be rich in hits. Some 3.8% of all compounds tested hit in one or more screens of this group.
# A549 viability: Nrf2 qHTS screen for inhibitors: counterscreen for cytotoxicity; A549 ARE-Fluc cells, CellTiter-Fluor viability, 18-24 h; AID 504648, 2011; Potency, µM (highest dose often 46 µM), usual class: inhibitors; actives 0.16% (n = 390,000)
#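 A549 ARE_Fluc cells in 5% FBS OPTI-MEM were exposed to compounds in concentration-response for 18-24 h at 37 deg C. Viability was read by CellTiter-Fluor fluorescence (Ex 405/Em 525) after 30 min, before the luciferase read.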
# HepG2 tox: qHTS for Inhibitors of TGF-b: Cytotox Counterscreen. HepG2 CAGA-GFP viability, ATP luminescence, 18 h. actives 0.76% (n = 410,000). Potency, µM (top dose mostly 46.1 µM), hits mostly cytotoxic
#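 CellTiter-Glo luminescence gave cytotoxicity after 18 hours at 37 degrees C. The cells were HepG2 CAGA-GFP in 1% FBS DMEM, stimulated with 500 pg/mL TGF-beta after compound addition. %Activity was normalised to no-cell wells (complete cell-killing) and DMSO (no toxicity), and curves were fitted and classified.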
# Nrf2 inh: Nrf2 qHTS screen for inhibitors; A549 ARE-Fluc reporter, luciferase luminescence, 18-24 h; Potency, µM (highest dose often 46 µM), most hits filed as inhibitors; actives 2.1% (n = 360,000); also: nearly all actives have a fitted effect of over 60% in size
#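 Nrf2 activity is the BugLite luminescence, read 15 min after reagent at room temperature, following CellTiter-Fluor cytotoxicity readout (30 min, 37C). Compound titrations were applied for 18-24 h to 5000 A549 ARE_Fluc cells/well in 5% FBS OPTI-MEM.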
# ATXN viability: Viability Counterscreen for Primary qHTS for Inhibitors of ATXN expression. S2 cells (HEK-293 line with an ATXN2-luciferase reporter) viability, CellTiter-Fluor protease fluorescence, 24 h. Potency, µM (highest dose often 56.7 µM), usual class: cytotoxic. actives 0.49% (n = 400,000). AID 651635, 2014; also: nearly all actives have a fitted effect of over 40% in size
# TGFb inhibitor: qHTS for Inhibitors of TGF-b; HepG2 CAGA-GFP TGF-b/SMAD3 reporter, GFP fluorescence, 18 h; TGF-beta stimulated, 500 pg/mL final; AID 588855, 2011; Potency, µM (series often up to 46.1 µM), hits mostly inhibitors; actives 1.2% (n = 410,000); also: nearly all actives have a fitted effect of over 65% in size
#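 Inhibition was scored as loss of TGF-beta-induced (500 pg/mL final, 18 hours, 37 degrees C) GFP in HEPG2 cells carrying a CAGA-GFP reporter, in DMEM with 1% FBS. Well GFP was summed per cell; Activity was normalised to unstimulated and stimulated DMSO wells, then concentration-response fitting.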
# ATXN2 expr inh: Primary qHTS for Inhibitors of ATXN expression; AID 1745845, 2022; Potency, µM (titrated, usually from 57 µM), actives largely listed as inhibitors; actives 0.72% (n = 360,000); HEK-293 ATXN2-luciferase reporter, luminescence, 24 h; also: nearly all actives have a fitted effect of over 55% in size
#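 qHTS (up to 57 uM final) was run with 24 h compound exposure of reporter cells at 37 °C. Each well was multiplexed: SteadyGlo luminescence measured ATXN2-luciferase expression after a fluorogenic Gly-Phe-AFC viability readout (25 uM final).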
# Numbers stand for hits; 0 = inactive; ? = inconclusive; - = not tested or not shown; ! = a repeat was not active. Calls follow the shape of the dose curve; as a rule, active = well fitted curve in the direction sought with a large enough effect; inconclusive = small, poorly fitted or top-dose-only effect, or another doubt; inactive = no such curve, though single readings can be large; an effect the other way counts as inactive or inconclusive.
SMILES,A549 viability,HepG2 tox,Nrf2 inh,ATXN viability,TGFb inhibitor,ATXN2 expr inh
CC(=O)NC(c1ccc(N(C)C)cc1)c1cc(Cl)c2cccnc2c1O (stereo unspecified),-,0,-,0,?,-
CCc1ccc(NS(=O)(=O)c2ccc3[nH]cc(C(=O)NCc4ccc(C)cc4)c(=O)c3c2)cc1,?,20µM,?,0,?,?
CC1=NC(C)(C)Cc2cc(C)c(C)cc21,0,0,0,0,0,0
COc1ccccc1/C=C/C=N/n1c(C)nnc1C,0,0.89µM,0,?,0,0
CCOC(=O)c1c(-c2ccc(C)o2)csc1NC(=O)CN(C)CC(=O)Nc1ccc(C)cc1,0,0,16µM,?,0,?
CC1CC1C(=O)N1CCN(S(=O)(=O)c2cc(C(F)(F)F)cc(C(F)(F)F)c2)CC1 (stereo unspecified),0,0,?,0,14.1µM,?
C[n+]1ccc(/C=C/c2ccc(Br)cc2)cc1,?,0,7.3µM,?,0,0
Nc1cc(=O)[nH]c(SCc2nnnn2-c2ccc(Cl)cc2)n1,0,0,0,0,0,0
Cc1ccc(C(O)c2ccncc2)cc1 (stereo unspecified),0,0,-,0,0,0
CCOC(=O)COc1ccc(S(=O)(=O)c2ccc(OCC(=O)OCC)cc2)cc1,0,13µM,0,0,0,0
COc1ccc(S(=O)(=O)NNc2nc(C)cc(C)n2)cc1Br,0,0,0,0,0,0
O=C(Nc1ncc([N+](=O)[O-])s1)c1cccs1,?,12.6µM!,?,?,?,0
CC(C)CCNc1nc2c(S(=O)(=O)c3ccc(Br)cc3)nnn2c2ccsc12,0,0,0,-,0,-
O=C(CSC1=Nc2ccccc2C2=NC(CCC(=O)NC3CCCCC3)C(=O)N12)Nc1cccc(Cl)c1 (stereo unspecified),?,0,?,0,0,0
COc1ccc(C(=O)NCCn2cc(SCc3cccc(F)c3)c3ccccc32)cc1OC,0,0,23µM,?,?,18µM
Clc1cccc(CSc2nnc(-c3c[nH]c4ccccc34)o2)c1,0,13µM,?,0,?,0
CCOC(=O)/C=C/S(=O)(=O)c1ccc(NC(C)=O)cc1,-,2µM,0,?,?,?
COc1ccc(Cl)cc1Nc1cc(C)nc2nc(-c3ccccc3C)nn12,0,0,0,0,0,0
Cn1c(=O)n(Cc2ccccc2)c(=O)c2c1nc1n2CCCN1Cc1ccccc1,0,0,-,0,0,0
N#Cc1ccccc1COc1ccc(/C=C/C(=O)O)cc1,0,0,2.31µM,0,0,-
COc1cc(-c2c(C#N)c(N)nc(SCc3ccncc3)c2C#N)cc(OC)c1OC,0,0,0,0,?,0
Cc1ccc(C(=O)NCC(=O)OCC(=O)c2ccc3ccccc3c2)cc1,0,0,0,-,0,-
CC1=C(\C=C/C(C)=C/C=C\C(C)=C\C(=O)O)C(C)(C)CCC1,-,-,-,0,-,-
COc1ccc(CCC(=O)Nc2ccc(C)c(S(=O)(=O)N(C)C)c2)cc1OC,0,0,13µM,0,0,0
c1ccc(C2=NNC(=NC3CC3)SC2)cc1,0,7.08µM,?,0,0,?
SMILES,A549 viability,HepG2 tox,Nrf2 inh,ATXN viability,TGFb inhibitor,ATXN2 expr inh
CCCNS(=O)(=O)Nc1ncnc(OCCOc2ncc(Br)cn2)c1-c1ccc(Br)cc1,-,-,-,-,-,0
COc1ccc(NS(=O)(=O)c2ccc3oc(SC)nc3c2)cc1,0,0,20.6µM,0,?,0
Nn1cnc2scc(-c3ccco3)c2c1=O,0,0,0,0,0,0
O=C(NN=Cc1c(O)ccc2ccccc12)c1ccncc1,?,0,26µM,0,?,?
Cc1cc(-c2nc3cccnc3s2)ccc1NS(=O)(=O)c1ccc2c(c1)OCCO2,0,0,?,-,0,0
O=C1C=C(Nc2ccc(F)cc2)c2ccccc2C1=O,?,4.5µM,?,0,4µM,?
O=c1cc(-c2ccccc2Cl)oc2ccc([N+](=O)[O-])c(O)c12,?,0,?,0,0,0
Oc1c(C(c2ccc(Cl)cc2Cl)N2CCN(Cc3ccccc3)CC2)sc2nc(-c3ccco3)nn12 (stereo unspecified),0,16µM,-,?,?,0
Cn1c(N)c(C(=O)COC(=O)C2(c3ccc(Cl)cc3)CCCC2)c(=O)n(C)c1=O,?,0,18µM,0,0,0
Cc1ccccc1OCC(=O)NCC(=O)N/N=C/c1ccc(Br)o1,0,0,?,0,0,0
O=S(=O)(c1ccc(F)cc1)N1CCN(c2nc(-c3ccc(F)cc3)nc3cc(Cl)ccc23)CC1,0,0,0,-,0,-
CC(=O)Nc1ccc(NC(=O)CSc2nnc(-c3cccs3)n2N)cc1,0,0,0,0,0,0
CC(=O)Nc1ccc(NC(=O)C(C)c2cccc(C(=O)c3ccccc3)c2)cc1 (stereo unspecified),0,0,0,0,0,0
O=S(=O)(Nc1ccc(-c2csc(-c3ccccc3)n2)cc1)c1ccc(F)cc1,0,0,0,?,?,?
O=C(Nc1ccc(Oc2cccnc2)cc1)C1CCN(Cc2ccc(F)cc2)CC1,?,0,?,0,?,0
CC(C)c1cccc(-c2csc(C(C)(O)c3cccc(F)c3)n2)c1 (stereo unspecified),-,15.8µM,-,?,?,0
CC(C(=O)c1ccc(-c2ccccc2)cc1)[n+]1ccccc1 (stereo unspecified),?,0,7.3µM,0,0,?
O=S(=O)(c1ccc(Cl)c(Cl)c1)c1snnc1-c1ccccc1,?,16µM,0,13µM,?,28µM
CCN(CC)CCCNC(=O)c1cc2c(-c3ccc(Cl)cc3)nn(C)c2s1,0,0,0,-,?,25µM
CC(C)CS(=O)(=O)c1oc(-c2ccc(F)cc2)nc1S(=O)(=O)c1ccccc1,?,7.1µM,23µM,-,3.2µM,-
CC(C)c1ccc(C(=O)CC2(O)C(=O)N(CCc3ccccc3)c3ccc(Cl)cc32)cc1 (stereo unspecified),?,0,?,?,16µM,?
O=c1cc(CSc2nnc(-c3cccs3)n2Cc2ccccc2)nc2sc3ccccc3n12,0,0,26µM,?,0,0
CCOC(=O)c1c(CSc2ccccc2)n(C)c2cc(Br)c(O)c(CN(C)C)c12,0,0,0,0,?,?
NC(=O)NO,0,0,0,0,0,7.7µM!
Cc1ccc(Cl)cc1N1CCN(C(=O)CCCCCn2c(=O)[nH]c3ccccc3c2=O)CC1,?,0,-,-,0,-

# Screens (PubChem BioAssay)
